# This is a sample that favours compounds with a hit; in the whole collection about 3% have one here.
# TRb-SRC2 inh: disrupts binding of human TR beta to SRC2; Potency, µM (top dose mostly 106 µM), for inactives: at the highest dose activity change, negative = inhibition, actives largely listed as inhibitors; TRbeta-SRC2 peptide binding, fluorescence polarization; receptor liganded with 1 µM T3; AID 1469; P10828; hit rate 0.065% among 280,000;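 further: plate controls were bound peptide for no effect and peptide without receptor for full effect; nearly all actives have a fitted effect of over 50% in size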
# Target sequence (P10828 whole entry, looked up): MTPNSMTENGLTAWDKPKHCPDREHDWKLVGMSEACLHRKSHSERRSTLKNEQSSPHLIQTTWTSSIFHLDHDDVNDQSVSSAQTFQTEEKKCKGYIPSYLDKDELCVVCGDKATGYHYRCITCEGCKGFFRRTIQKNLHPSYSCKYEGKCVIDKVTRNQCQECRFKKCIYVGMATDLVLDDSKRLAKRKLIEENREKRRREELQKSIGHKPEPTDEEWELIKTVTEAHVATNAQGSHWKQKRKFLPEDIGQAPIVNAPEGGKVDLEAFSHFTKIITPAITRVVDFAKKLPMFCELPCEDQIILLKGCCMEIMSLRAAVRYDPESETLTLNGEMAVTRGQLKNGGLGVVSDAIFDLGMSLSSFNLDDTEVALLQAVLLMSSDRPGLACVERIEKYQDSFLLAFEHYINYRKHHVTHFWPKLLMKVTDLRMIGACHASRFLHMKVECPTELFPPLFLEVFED
#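 Read-out is fluorescence polarization (555 nm excitation, 632 nm emission) of a Texas Red SRC2 coactivator peptide; loss of signal reflects blocked binding to human TRb ligand-binding domain in the presence of 1 uM T3.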
# TR SRC2 fluor cs: counter-screen for TRb-SRC2 inhibitors: fluorescence interference. Potency, µM (doses to about 106 µM), inactives show at the top dose fluorescence change, negative = quenching. TRb/SRC2 Texas Red total fluorescence interference. hit rate 0.29% among 280,000; active means well fitted curve in either direction with a large enough effect; inconclusive means small, poorly fitted or top-dose-only effect
#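 Human TRβ ligand-binding domain (0.6 uM) and Texas Red SRC2 peptide (20 nM) in Tris buffer with 1 uM T3 and 5% DMSO were incubated with pinned compound for 5 hr at ambient temperature. Total fluorescence was computed as S + 2P (555/632 nm).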
# Tau fibril FP: blocks human tau fibril formation measured by polarization | Potency, µM (top dose mostly 57.7 µM), inactives show at the highest dose activity, negative = inhibition, usual class: inhibitors | hit rate 0.39% among 280,000 | K18 P301L tau heparin fibrillization, Alexa594 FP, 6 h; further: nearly all actives have a fitted effect of over 55% in size
# Target sequence (P10636 561-689 P618L limits assumed): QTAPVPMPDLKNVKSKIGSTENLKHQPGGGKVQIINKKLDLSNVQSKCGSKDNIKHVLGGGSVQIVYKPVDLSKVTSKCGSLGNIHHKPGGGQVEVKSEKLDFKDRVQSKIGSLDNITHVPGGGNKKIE
#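 FP of Alexa 594-tau after heparin (20 uM) induction. Substrate: human K18 P301L, 15 uM unlabeled, 0.24 uM labeled. Buffer 100 mM sodium acetate pH 7. 6 hr, 37 C.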
# Tau fluor cs: counter-screen for tau fibril formation inhibitors; tau K18 P301L Alexa594 fluorescence, heparin fibrillization; Potency, µM (highest dose often 57.7 µM), without a hit: top-dose activity change, negative = decrease; hit rate 0.93% among 280,000; further: nearly all actives have a fitted effect of over 55% in size
#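 Human tau K18 P301L (15 uM unlabeled, 0.24 uM Alexa 594-labeled) in 100 mM sodium acetate pH 7 with 20 uM heparin, 6 hr at 37 C. ThT 30 uM added, 1 hr ambient; Alexa 594 FP and total fluorescence read at 555/632 nm.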
# Tau fibril ThT: tau fibrillization inhibition (ThT binding); recombinant tau K18 P301L (four-repeat tau fragment), heparin-induced fibrillization, ThT fluorescence; Potency, µM (top dose mostly 57.4 µM), inactives show top-dose activity, negative = inhibition, actives largely listed as inhibitors; AID 1460; hit rate 2.1% among 270,000; further: nearly all actives have a fitted effect of over 55% in size
#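 K18 P301L tau (15 uM + 0.24 uM Alexa 594-tagged), heparin 20 uM, NaOAc pH 7, 6 h 37 C; ThT 30 uM, 1 h RT, ex 450/em 510 nm.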
# Active calls of the source: *; ? = inconclusive; . = no result given; ! = not active in a repeat; [ ] = dose if it differs, or a comment. Unless noted, the call rests on the fitted dose curve; in most records, active means well fitted curve in the direction sought with a large enough effect; inconclusive means small, poorly fitted or top-dose-only effect, or another doubt; inactive means no such curve, though single readings can be large; an effect the other way counts as inactive or inconclusive. Unless noted, on the % scale 0 is the no-effect control and ±100 the full control effect; potency means the concentration at half of the fitted maximal effect.
SMILES,TRb-SRC2 inh,TR SRC2 fluor cs,Tau fibril FP,Tau fluor cs,Tau fibril ThT
COc1cccc(NC(=O)Cn2c(=O)n(CCc3ccccc3)c(=O)c3c4c(sc32)CN(C(C)=O)CC4)c1,-3%,?,-20%,?,5%
CCc1ccc(S(=O)(=O)c2cn(C)c3cc(N4CCCCC4C)c(F)cc3c2=O)cc1 (stereo unspecified),-24%,112µM*[quencher],-2%,2%,-3%
O=[N+]([O-])c1cc(/C=N/N/C(=N/c2ccccn2)c2ccccn2)ccc1O,0%,-1%,-11%,-13%,?
O=C(NCC(c1cccnc1)N1CCN(Cc2ccccc2)CC1)C(=O)Nc1cccc(F)c1 (stereo unspecified),-14%,0.25µM*[quencher],-6%,-26%,?
CCN(CC)S(=O)(=O)c1cccc(NC(=O)Nc2cccc(C(F)(F)F)c2)c1,-6%,-6%,7.9µM*,?,-14%
CC(CCC#N)[N+](=O)[O-] (stereo unspecified),-3%,-1%,-5%,-6%,0%
CCCCCc1ccc(OCCC[n+]2ccccc2)c(CCCCC)c1,71µM*,-11%,11%,-14%,?
CC1(C)Cc2ccccc2C2=NNC(=O)C2=N1,-13%,-1%,?,-12%,16µM*
COC(=O)CCSc1cc(NCCOC(C)=O)c([N+](=O)[O-])c2nonc12,-1%,-2%,-10%,?,11µM*
COC(=O)CCC(=O)OC1(C)C(=O)C=C2C=C(C3CC3)N(Cc3ccccc3)C=C2C1=O (stereo unspecified),9%[11.2 µM],0%[11.2 µM],?,-9%[11.6 µM],11µM*!
CCc1ccc(S(=O)(=O)c2nnn3c2nc(NCc2cccc(OC)c2)c2cc(Cl)ccc23)cc1,-5%,-27%,?,-19%,8%
COc1ccc(Nc2nc(N)nc(CSC(=S)N3CCCCC3C)n2)cc1 (stereo unspecified),-1%,0%,10%,10µM*[quencher],?
COc1ccc(CCN2CCC[C@H](CN3CCc4cc(OC)c(OC)cc4CC3=O)C2)cc1OC,-3%,-24%,.,.,.
CC[n+]1c(/C=C/C=C/N(C(C)=O)c2ccccc2)sc2ccccc21,6%,16%,?,8.9µM*[fluorescent],11µM*
Cc1cc(C)nc(NS(=O)(=O)c2ccc(N)cc2)n1,3%,-2%,7%,-3%,-4%
C/C(O)=C(\N=Nc1cc(C)ccc1O)C(N)=O,0%,0%,13%,?,10µM*
CC1CN(C(=O)N2CCC(C(=O)NCc3cccs3)CC2)c2cc(Cl)ccc2O1 (stereo unspecified),2%,-6%,-7%,-7%,-12%
CCCCNC(=O)CN1CCN(c2ccc(NC(=O)c3ccc(OC)cc3)cc2C(=O)O)CC1,0%,2%,3%,3%,-6%
CN(C)C(/C=C/Nc1cccc([N+](=O)[O-])c1)=C(C#N)C#N,-7%,2%,-4%,-13%,?
COC(=O)C(N)CS (stereo unspecified),5%,1%,?,-25%,18µM*
CCn1c(-c2ccccc2O)n[nH]c1=S,0%,0%,1%,0%,-1%
COc1ccc(NC(=S)N(CCc2c(C)[nH]c3ccccc23)Cc2ccco2)cc1,4%,-2%,12%,14µM*[quencher],?
COc1ccc(S(=O)(=O)Nc2cc(Sc3ncn[nH]3)c(O)c3ccccc23)cc1,?,-20%,16µM*,?,7.1µM*
Nc1cc(-c2ccc(OC(F)(F)F)cc2)nn1-c1ccc(Cl)c(Cl)c1,-4%,-6%,?,13µM*[quencher],20µM*
CCOc1ccccc1N(CC(=O)NCCSc1ccccc1)S(=O)(=O)c1ccccc1,2%,-32%,-4%,-10%,-7%
SMILES,TRb-SRC2 inh,TR SRC2 fluor cs,Tau fibril FP,Tau fluor cs,Tau fibril ThT
COc1ccc(O)c(/C=c2/sc3nc4cc(C)c(C)cc4n3c2=O)c1,6%,-5%,?,?,22µM*
Cc1ccc(S(=O)(=O)NC(=O)O[C@@H]2C(=O)c3cc(Br)ccc3O[C@H]2c2ccc3c(c2)OCO3)cc1,-9%,-1%,-3%,-10%,?
CCOC(=O)C1=C(O)/C(=C/c2ccc(-c3ccccc3C(=O)O)o2)SC1=Nc1ccc(OC)cc1,2%,-12%,5%,-7%,16µM*
NS(=O)(=O)c1ccc(N/C=C/C(=O)c2ccc(Br)cc2)cc1,-6%,-4%,-4%,2%,6%
C=CC[C@@H]1/C=C(\C)C[C@H](C)C[C@H](OC)[C@H]2O[C@@](O)(C(=O)C(=O)N3CCCC[C@H]3C(=O)O[C@H](/C(C)=C/[C@@H]3CC[C@@H](O)[C@H](OC)C3)[C@H](C)[C@@H](O)CC1=O)[C@H](C)C[C@@H]2OC,6%,0%,.,.,.
COc1ccc(N2C(=O)/C(=C/c3cccs3)NC2=S)cc1,2%,1%,?,-25%,22µM*
S=C(Nc1ccc2cn[nH]c2c1)Nc1ccc(Cl)cc1Cl,0%,-2%,-13%,?,16µM*
CCCn1cc(S(=O)(=O)c2ccccc2)c(=O)c2cc(F)c(N3CCCC(C)C3)cc21 (stereo unspecified),1%,-7%,7%,-7%,-6%
CC(C)[C@@H](CC(=O)N[C@@H]1CCNC[C@H]1C(=O)N[C@H](CC(=O)N[C@@H](CCC(=O)O)CC(=O)O)Cc1c[nH]c2ccccc12)NC(=O)C[C@H](Cc1c[nH]c2ccccc12)NC(=O)[C@@H]1CNCC[C@H]1N,-7%,-2%,0%,-14%,-16%
O=C(Cn1c(O)c(/C=C2\C=Nc3ccccc32)sc1=O)N1CCOCC1,10%,1%,-12%,-12%,1%
Cc1cccc(N=N/C(=C\O)C(=O)c2cccs2)c1,-2%,-5%,-7%,-17%,28µM*
C[n+]1ccc(/C=C/c2ccccc2O)c2ccccc21,-4%,-1%,-5%,-14%,?
CCOc1ccc(OCC)c(NC(=O)c2nnn(CC(=O)Nc3ccc(C)cc3C)c2N)c1,0%,1%,-6%,-22%,0%
Cc1ccc(C)c(NC(=O)N2CCC(CN3CCOCC3)CC2)c1,-16%,?,-3%,10%,8%
COc1ccc(NC(=O)c2cnc3sc(N4CCOCC4)nn3c2=O)c(OC)c1,-3%,0%,4%,-2%,-4%
Nc1ccc2nc3c(=O)n(CCc4ccccc4)c(=O)[nH]c3nc2c1,-6%,-9%,?,?,.
C(=C\c1nccc2c1[nH]c1ccccc12)/c1ccccc1,9%,-3%,-19%,20µM*[quencher],?
COc1ccc(CCNC(=O)Cc2c(C)c3cc4c(C(C)(C)C)coc4c(C)c3oc2=O)cc1OC,-1%,-2%,-2%,-8%,0%
CCOC(=O)C1(C)/C(=N/Nc2ccccc2Cl)C(=O)C(=O)N1c1ccccc1 (stereo unspecified),-1%,-8%,-14%,-29%,14µM*
Cc1ccc(-n2nc3c(N4CCCC(C(=O)NCc5ccccc5C)C4)nnc(C)c3c2C)cc1 (stereo unspecified),-4%,0%,-2%,2%,?
O=C(/C=C/c1ccccc1)n1cnnc1SC/C=C/c1ccccc1,3%,-11%,?,-13%,28µM*
CCOc1cccc2sc(N(CCN(CC)CC)C(=O)c3ccco3)nc12,-11%,14µM*[quencher],3%,-6%,-2%

# Screening data deposited in PubChem by National Center for Advancing Translational Sciences (NCATS).
